The text below walks through data of PubChem BioAssay AID2685 (National Center for Advancing Translational Sciences (NCATS), 2010).

The campaign covered roughly 320,000 compounds. About 2,100 (0.66%) were called active. Roughly 53% stayed inconclusive and do not appear here. Calls follow the shape of the dose curve; as a rule, active = well fitted inhibition curve with a large enough effect in the signal ratio, with a control signal flat (not every such curve was filed as active); inconclusive = small, poorly fitted or top-dose-only effect, or effect the other way, or a change in a side signal; inactive = flat fitted curve, though single readings scatter; the % refers to the signal ratio. Only a selection was taken, and actives are over-represented in it overall.
Potency is read from the fitted curve at half-maximal effect.

This experiment can be described thus: qHTS Assay for Lipid Storage Modulators in Drosophila S3 Cells.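 As to cell number change: cells counted by Cell Tracker Red CMTPX staining in the red channel.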 As to conditions: BODIPY lipid droplet fluorescence, 18-24 h, cells fed with added oleic acid; cell number change: measured here: cell count max response; series mostly up to 46.1 µM. In a few lines: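 Laser-scanning cytometry quantifies lipid droplet accumulation (500–530 nm total intensity; droplet/cell object ratio) in oleic acid-fed (400 uM added) Drosophila S3 cells treated with a concentration series. 20 uM Triacsin C defined 100% inhibition.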
On the technique in general: In qHTS, concentration-response curves come from the screen itself.
On to `CC(C)(C)OC(=O)NCCCCCO`, for which the Potency entry is “inactive” and the cell number change was -1.04%.
For the compound `Cc1cc(C)c(S(=O)(=O)Nc2nnc(CC(C)C)s2)c(C)c1`, the Potency entry is “inactive” and the cell number change was -5.67%.
In the case of `O=C1NC(=O)N(Cc2ccccc2F)C1=O`, the Potency result is “inactive” and the cell number change is 21.6%.
Regarding `COc1ccc(/C=N\NC(=O)COc2ccc(Cl)cc2Cl)c(C(=O)O)c1OC`, the Potency result is “inactive” and the cell number change worked out at 11.7%.
The like results for `COc1cccc(CNC(=O)CCCn2ncn3c(cc4occc43)c2=O)c1` were, in that order, “inactive” and -2.59%.
In the case of `COc1cc(NC(=O)Cc2ccccc2)ccc1NC(=O)c1ccccc1`, the Potency is 23.1 µM (active) and the cell number change was found to be 5.29%.
Turning to `O=C1C(=Cc2cccs2)C(=O)c2ccccc21`, the Potency is 18.4 µM (active) and the cell number change is -7.62%.
Take `Cc1nc(N/N=C/c2ccccn2)sc1C`: the Potency entry was “inactive” and the cell number change was -10.6%.
With `CCN(CC)S(=O)(=O)c1ccc(N2CCOCC2)c(NS(=O)(=O)c2ccc(OC)cc2)c1`, the Potency was 20.6 µM (active) and the cell number change is -20.4%.
For the compound `CCN(C(=O)c1ccc(NC(C)=O)cc1)c1ccccc1`, the Potency result was “inactive” and the cell number change turned out to be -17%.
With `Cc1[nH]n(-c2ccccc2)c(=O)c1N=Nc1ccccc1C(=O)N1CCOCC1`, the Potency entry is “inactive” and the cell number change turned out to be -24.3%.
Turning to `CCOC(=O)C1CCN(S(=O)(=O)c2ccc(OC)c(OC)c2)CC1`, the Potency entry was “inactive”.
For `COC(=O)C1=C(C)N(Cc2ccccc2)C(=NCc2cccc(Cl)c2)N[C@H]1c1cccc(F)c1`, the Potency is 20.6 µM (active) and the cell number change stood at -27.7%.
Consider `O=C1Nc2c(c(=O)[nH]c(=O)n2-c2ccccc2F)C(C(F)(F)F)(C(F)(F)F)N1`, for which the Potency entry is “inactive” and the cell number change was 12.5%.
Consider `COc1ccc(C(=O)Nc2ccc(NC(=O)c3cccs3)cn2)cc1`, for which the Potency is 10.3 µM (active) and the cell number change is 12.4%.
On to `Cc1ccc(SCc2cc(=O)n3ccsc3n2)c(C)c1`, for which the Potency entry was “inactive” and the cell number change is -12.5%.
`CSc1cccc(NC(=O)C(C)NS(=O)(=O)c2ccc(F)cc2)c1` (centres undefined): the Potency entry was “inactive”.
As for `O=C(NNC(=O)c1ccc2ccccc2n1)c1ccc(O)cc1`, the Potency result was “inactive” and the cell number change was -5.74%.
On to `Cc1ccc(OCCOCCn2ccnc2)c(Br)c1`, for which the Potency result was “inactive” and the cell number change is -17%.
`OCCCNc1ncnc2oc(-c3ccccc3)c(-c3ccccc3)c12`: the Potency entry was “inactive” and the cell number change was 13.3%.
The like results for `CN(C)c1ccc(/C=N/NC(=O)c2ccnn2C)cc1` were, in that order, “inactive” and -10.8%.
The like results for `Cc1cccc(C)c1N(CC(=O)NCc1ccccc1)C(=O)c1csnn1` were, in that order, “inactive” and -7.94%.
Turning to `COc1cccc(NC(=O)Nc2ccc3c(c2)nc(C)n3C)c1`, the Potency entry is “inactive” and the cell number change came out at -12.3%.
The like results for `CN(C(=O)c1ccc(Cl)c(S(=O)(=O)N2CCOCC2)c1)c1ccccc1C(=O)O` were, in that order, 0.82 µM (active) and -5.89%.
For `CCOC(=O)C1CCCN(S(=O)(=O)c2ccc(Br)s2)C1` (centres undefined), the Potency entry is “inactive” and the cell number change is -14.8%.
The like results for `Cc1ccc(-c2csc3nc[nH]c(=O)c23)cc1C` were, in that order, “inactive” and -18.4%.
The like results for `COC(=O)c1c(C)[nH]c(C(=O)/C=C/c2ccc(C)cc2)c1C` were, in that order, “inactive” and 11.4%.
Regarding `COc1ccc(-n2c(SCC(=O)NCC3CCCO3)nc3c([nH]c4ccccc43)c2=O)cc1OC` (centres undefined), the Potency entry is “inactive” and the cell number change was -13.6%.
Take `Cc1ccc(OCCCCN2CCc3ccccc3C2)cc1`: the Potency result is “inactive” and the cell number change is -8.99%.
The like results for `c1ccc(-c2cn3nc(-c4ccccc4)c(-c4ccccc4)nc3n2)cc1` were, in that order, “inactive” and 19.6%.
The like results for `CCN(CC)C(=O)CSc1nnc(-c2ccco2)n1Cc1ccco1` were, in that order, “inactive” and -5.34%.
Take `CCS(=O)(=O)N1CCN(S(=O)(=O)c2ccc3ccccc3c2)CC1`: the Potency result was “inactive” and the cell number change turned out to be 16.6%.
The like results for `CCOc1cc(C(c2c(C)[nH][nH]c2=O)c2c(C)[nH][nH]c2=O)ccc1OS(=O)(=O)c1ccccc1` were, in that order, 29.1 µM (active) and -2.58%.
On to `CC(C)(C)C(=O)C1=C(O)C(=O)N(Cc2ccccc2)C1c1ccccc1F` (centres undefined), for which the Potency entry was “inactive” and the cell number change came to 0.73%.
Turning to `O=C(Nc1ccc(OC(F)F)cc1)c1ncc(Cl)c(Cl)c1Cl`, the Potency result is “inactive” and the cell number change was 21.1%.
Take `O=S(=O)(/N=C(/Nc1ccccc1F)c1ccccc1)c1ccccc1`: the Potency result was “inactive”.
With `Cc1ccccc1OCCC(=O)Nc1ccccc1C(=O)N1CCCCC1`, the Potency was 5.8 µM (active) and the cell number change was -4.28%.
Take `CSc1nnc(N2C(=O)C(O)=C(C(=O)c3ccco3)C2c2ccc(F)cc2)s1` (centres undefined): the Potency entry was “inactive” and the cell number change was -4.48%.
For the compound `COc1cc(/C=C(\C#N)C(=O)NCc2cccs2)ccc1O`, the Potency entry is “inactive” and the cell number change was -0.911%.
For the compound `Cc1ccccc1N1C(=O)C(Cl)=C(N2CCCCCC2)C1=O`, the Potency entry was “inactive” and the cell number change is -0.204%.
For `Nc1nnc(SCC(=O)Nc2ccc(S(=O)(=O)N3CCOCC3)cc2)s1`, the Potency entry is “inactive”.
As for `Cc1cccc(NC(=O)CS(=O)(=O)c2cn(C)c3ccccc23)c1`, the Potency result was “inactive” and the cell number change came to -0.98%.
For the compound `CN(C)S(=O)(=O)c1cccc(NC(=S)N2CCc3ccccc32)c1`, the Potency result was “inactive”.
Take `Cc1ccc(S(=O)(=O)NNC(=O)CCC(=O)Nc2ccccc2)cc1`: the Potency entry was “inactive” and the cell number change was determined as 20.4%.
With `CCCn1c(NC(=O)c2ccc([N+](=O)[O-])o2)nc2ccccc21`, the Potency was 6.51 µM (active) and the cell number change was -9.34%.
The like results for `CCN(CC(=O)Nc1ccccc1C(F)(F)F)C(=O)c1ccc(=O)n(Cc2ccccc2)n1` were, in that order, “inactive” and 22.5%.
As for `O=C(Nc1cccc(Br)c1)c1ccc(CSc2ccccc2)cc1`, the Potency result is “inactive” and the cell number change came out at -13.3%.
